G9a inh: qHTS Assay for Inhibitors of Histone Lysine Methyltransferase G9a. Histone-lysine N-methyltransferase EHMT2 (Homo sapiens), Q96KQ7. G9a H3K9 monomethylation, AlphaScreen, 2 h. Potency, µM (titrated, usually from 102 µM), inactives show at the highest dose activity, negative = inhibition, usual class: inhibitors. 8.8% of 350,000 active. AID 504332, 2011; note: % is set by controls: 0 for no effect and ±100 for the full control effect; nearly all actives have a fitted effect of over 75% in size
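Methyltransferase reactions run at room temperature for 2 h (20 nM enzyme, 500 nM biotin-H3K9 peptide, 20 uM SAM) after a 15 min compound preincubation; product detected by AlphaScreen beads and anti-H3K9me1 antibody.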
PLK1 PBD block: qHTS for Inhibitors of PLK1-PDB (polo-like kinase 1 - polo-box domain): Primary Screen. Plk1 PBD binding of FITC phosphopeptide, fluorescence polarization. Serine/threonine-protein kinase PLK1 (Homo sapiens), P53350. 2.8% of 360,000 active. Potency, µM, inactives show max response, negative = inhibition, usual class: inhibitors. AID 720504, 2013; note: series mostly up to about 57 µM; % is set by controls: 0 for no effect and ±100 for the full control effect; nearly all actives have a fitted effect of over 65% in size
Target sequence (P53350 whole entry, looked up, the tested form may be a part): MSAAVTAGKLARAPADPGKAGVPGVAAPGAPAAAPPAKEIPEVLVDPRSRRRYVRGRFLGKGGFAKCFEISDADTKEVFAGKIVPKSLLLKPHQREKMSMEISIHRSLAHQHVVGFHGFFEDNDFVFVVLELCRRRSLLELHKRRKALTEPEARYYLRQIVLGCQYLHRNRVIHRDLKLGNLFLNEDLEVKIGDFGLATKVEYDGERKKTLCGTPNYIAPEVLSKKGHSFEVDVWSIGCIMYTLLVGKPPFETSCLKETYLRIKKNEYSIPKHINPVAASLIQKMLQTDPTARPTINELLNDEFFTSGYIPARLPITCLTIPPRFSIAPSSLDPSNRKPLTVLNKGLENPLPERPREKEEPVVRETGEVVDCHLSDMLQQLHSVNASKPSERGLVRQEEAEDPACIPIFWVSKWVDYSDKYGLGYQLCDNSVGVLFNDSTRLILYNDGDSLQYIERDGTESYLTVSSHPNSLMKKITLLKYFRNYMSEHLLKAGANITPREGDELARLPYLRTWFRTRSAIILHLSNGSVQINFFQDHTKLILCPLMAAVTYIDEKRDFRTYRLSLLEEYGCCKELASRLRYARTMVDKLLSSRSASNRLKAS
HP1b binding inh: HTS for Inhibitors of HP1-beta Chromodomain Interactions with Methylated Histone Tails | Chromobox protein homolog 1 (Homo sapiens), P83916 | AlphaScreen HP1-beta / biotin-H3K9me3 peptide binding | Potency, µM (titrated, usually from 114 µM), for the others: at the highest dose activity change, negative = inhibition, hits mostly inhibitors | 0.56% of 390,000 active | AID 540317, 2011; note: nearly all actives have a fitted effect of over 70% in size
Target sequence (P83916 whole entry, looked up): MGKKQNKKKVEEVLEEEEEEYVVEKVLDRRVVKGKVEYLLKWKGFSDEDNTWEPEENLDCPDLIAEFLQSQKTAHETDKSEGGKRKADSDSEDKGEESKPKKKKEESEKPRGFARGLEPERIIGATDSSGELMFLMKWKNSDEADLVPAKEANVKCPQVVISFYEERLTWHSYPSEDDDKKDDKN
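AlphaScreen: HP1-beta (50 nM) preformed 30 min with biotin-H3(1-18)K9me3 peptide (50 nM) in PBS pH 7.4, 0.01% Tween-20. Compound added for 30 min at RT, then streptavidin donor/nickel chelate acceptor beads (10 ug/mL) for 30 min.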
Sfp PPTase inh: qHTS Assay for Inhibitors of Bacillus subtilis Sfp phosphopantetheinyl transferase (PPTase) | 4'-phosphopantetheinyl transferase ffp (Bacillus subtilis), Q9F4F7 | Biochemical Sfp PPTase activity, qHTS | Potency, µM, inactives show largest response in the series, negative = inhibition, actives largely listed as inhibitors | 3.5% of 310,000 active;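 note: the enzyme is Sfp with the accession as filed and its product quenches rhodamine fluorescence; 0% = enzyme reaction without inhibitor and -100% = no enzyme wells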
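With Hepes-Na pH 7.6 buffer containing 10 mM MgCl2, Sfp (15 nM) modified BHQ-2-YbbR (12.5 uM) using rhodamine-CoA (5 uM). Two reads 30 minutes apart at 525/598 nm yielded each well's rate.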
JMJD2A Tudor inh: qHTS Assay for Inhibitors of JMJD2A-Tudor Domain | AlphaScreen JMJD2A-Tudor / H3K4me3 peptide binding | Potency, µM (titrated, usually from 114 µM), inactives show at the top dose activity change, negative = inhibition, hits mostly inhibitors | Lysine-specific demethylase 4A (Homo sapiens), O75164 | 4.4% of 390,000 active; note: % is set by controls: 0 for no effect and ±100 for the full control effect; nearly all actives have a fitted effect of over 50% in size
BAZ2B inh: qHTS Assay for Inhibitors of BAZ2B; Bromodomain adjacent to zinc finger domain protein 2B (Homo sapiens), Q9UIF8; AlphaScreen BAZ2B-H3K14Ac peptide displacement; Potency, µM (titrated, usually from 114 µM), without a hit: top-dose activity change, negative = inhibition, most hits filed as inhibitors; 4.4% of 360,000 active; AID 504333, 2011; note: % is set by controls: 0 for no effect and ±100 for the full control effect; nearly all actives have a fitted effect of over 60% in size
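AlphaScreen luminescence quantifies BAZ2B engagement of H3K14Ac peptide; the protein and biotinylated peptide are both at 50 nM final, buffer PBS pH 7.4 with 0.01% Tween-20, all steps at room temperature.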
Active calls of the source: *; ? = inconclusive; nt = not tested or not shown; ! = not active in a repeat; [ ] = another dose, or the depositor's remark. Most compounds without a hit are left out; they make up all but 12% or so of the library. Calls come from the whole dose curve; as a rule, active = well fitted curve in the direction sought with a large enough effect; inconclusive = small, poorly fitted or top-dose-only effect, or another doubt; inactive = no such curve, though single readings can be large; an effect the other way counts as inactive or inconclusive. Potency is the fitted concentration of half-maximal effect.

SMILES	G9a inh	PLK1 PBD block	HP1b binding inh	Sfp PPTase inh	JMJD2A Tudor inh	BAZ2B inh
Cc1cccc(C(=O)N/N=C/c2ccoc2)c1	6.4%	-11.4%	16.6%	11.4%	-25.8%	50.1µM*
O=[N+]([O-])c1ccc(/C=N/N2CCN(Cc3ccccc3)CC2)cc1	50.1µM*	2.2%	?	-0.9%	44.7µM*	12.6µM*
CCOC(=O)CNC(=O)CCc1nnc2ccc(N3CCC(C)CC3)nn12	14.7%	23.8µM*	?	17.3%	?	?
Cc1ccc(NS(=O)(=O)Cc2ccccc2)nc1	28.2µM*	-8.4%	32.2%	-23.9%	1.3%	-13.6%
COCCn1c(-c2ccc(OC)cc2)cnc1N	?	?	-6.4%	4.1%	?	?
CCNc1ccc(S(=O)(=O)N(C)C)cc1NCC(=O)Nc1ccc(Br)cc1F	14.1µM*	-12.2%	-27.5%	0.3%	?	?
CC1C[N+](=C2C=C(N3CCOCC3)CC(C)(C)C2)CC(C)O1 (stereo not given)	-6.8%[12.7 µM]	?	25.1µM*	?	?	-38.4%
Cc1ccc(N(CC(=O)Nc2cccc(F)c2)S(=O)(=O)c2cccs2)cc1	5.2%[59 µM]	nt	5.5%	nt	-19.3%	nt
COc1ccc(-c2cn3c(n2)sc2cc(C(=O)NCCc4ccc(OC)cc4OC)ccc23)cc1	3.0%[59 µM]	nt	37.7%	nt	2.0%	-1.8%
COc1ccc(CCNC(=O)c2ccc3c(c2)N(Cc2cccc(Cl)c2)C(=O)c2ccccc2S3=O)cc1OC (stereo not given)	?	nt	-12.8%	nt	-15.1%	-12.1%
O=C(Cc1ccccn1)c1ccncc1	nt	-14.7%	0.7%	nt	-9.7%	nt
COC(=O)c1oc2ccc(Br)cc2c1NC(=O)CCN1CCOCC1	-21.1%	2.2%	19.4%	13.3%	-12.0%	-3.0%
CC1CC(c2ccccc2)n2nc(NC(=O)CCc3ccccc3)nc2N1 (stereo not given)	0.7%[59 µM]	-14.8%	53.9%	12.1%	79.4µM*	50.1µM*
CS(=O)(=O)NCc1ccccc1Br	3.3%[2.33 µM]	nt	nt	nt	nt	6.9%
CSc1cc(C)c(OCC(=O)Nc2c(C)nn(C)c2C)c(C)c1	nt	0.8%	21.9%	1.9%	-2.9%	-6.4%
Cc1ccc(C)c(S(=O)(=O)N/N=C/c2cccnc2)c1	?	-28.7%	36.8%	-9.2%	-25.2%	-1.1%
C[n+]1c(/C=C/c2ccc3c(c2)OCO3)ccc2ccccc21	?	-20.6%	-13.1%	-22.3%	?	?
Cc1nc2sccn2c(=O)c1CCN1CCC(=C(c2ccc(F)cc2)c2ccc(F)cc2)CC1	1.4%[59 µM]	-5.9%	-1.3%	56.2µM*!	?	?
COc1cccc(OC)c1C(=O)NC(C)c1ccccc1 (stereo not given)	-1.9%[59 µM]	-1.7%	29.1%	3.9%	-10.8%	-0.5%
CC(C)NCC(=O)Nc1c2c(nc3ccccc13)CCC2	17.8µM*	5.6%	-1.3%	?	22.4µM*	50.1µM*
CC(=O)N1CC=CC1(CC(C)C)C(=O)O (stereo not given)	nt	nt	nt	20.2%	nt	nt
CN1CCN(CCCNC(=O)c2ccc(/C=C3/Sc4ccccc4N(Cc4cccc(Cl)c4)C3=O)cc2)CC1	39.8µM*	5.2%	-13.6%	50.1µM*	?	?
CN(C)CCNC(=O)/C(=C/c1ccc(-c2cccc([N+](=O)[O-])c2)o1)NC(=O)c1ccccc1	-9.5%[59 µM]	-6.8%	-4.4%	-6.7%	-29.1%	-34.6%
COc1ccc(NC(=O)c2cc(CN3C(=O)c4ccccc4C3=O)ccc2OC)cn1	?	26.7µM*	-0.7%	-24.3%	-6.9%[11.4 µM]	?
CCCCN1CCc2nc(N3CCN(C)CC3)ncc2C1	?	nt	45.7%	nt	-7.9%	-35.4%
SMILES	G9a inh	PLK1 PBD block	HP1b binding inh	Sfp PPTase inh	JMJD2A Tudor inh	BAZ2B inh
CN(Cc1ccccc1)C(=S)NC(=O)c1ccc(-c2ccccc2)cc1	82.7%[59 µM]	-7.1%	42.1%	13.7%	3.5%	-23.9%
CCCc1cc(=O)oc2cc(OCc3nn[nH]n3)ccc12	?	-4.2%	57.9%	10.9%	-33.1%	-3.5%[57.1 µM]
COc1ccc(CCC(=O)Nc2ccc(N3CCOCC3)c(S(=O)(=O)Nc3ccc(OC)cc3)c2)cc1	nt	-11.6%	9.8%	nt	-29.4%	nt
Cc1ccc(/C=C(/NC(=O)c2ccccc2)C(=O)NCCc2c[nH]c3ccccc23)o1	44.7µM*	-3.8%	-14.5%	-7.7%	-33.6%	?
CN(Cc1ccccc1)C(=O)c1ccc(Nc2nc(C(N)Cc3ccc(C(F)(F)F)cc3)cs2)nc1 (stereo not given)	nt	4.3%	nt	nt	nt	nt
CCc1cc(=O)oc2cc(C)c(CN3CCCCC3)c(O)c12	-25.3%[59 µM]	-30.4%	-31.7%	-17.7%	56.2µM*	20µM*
O=C(Nc1nc2n(n1)C(c1ccc(F)cc1)C=C(c1ccccc1)N2)c1ccco1 (stereo not given)	?	nt	29.1%	nt	-18.2%	-16.5%
COc1ccc(/C=C/C(=O)c2cc(Cl)ccc2O)c(OC)c1	nt	4.6%	?	?	?	25.1µM*
COC(=O)[C@@]1(Cc2ccc(F)cc2)[C@H]2c3cc(C(=O)N4CCCC4)n(Cc4cccc5ccccc45)c3C[C@H]2CN1C(=O)c1ccccc1	nt	nt	nt	29.5%	nt	nt
Nc1nc2c(ncn2[C@@H]2O[C@H](CNCc3cnc(N4CCOCC4)nc3)[C@@H](O)[C@H]2O)c(=O)[nH]1	nt	-3.9%	nt	nt	nt	nt
Cc1ccc(OCC(=O)NCCCNC(=O)COc2ccc(C)cc2)cc1	35.5µM*	-5.2%	22.1%	0.2%	-2.3%	-25.9%
N#CC1=C(Nc2ccccc2Cl)SC(c2ccccc2O)NC1=O (stereo not given)	13.6%[2.33 µM]	?	3.9%	12.6µM*	?	-2.3%
COC(=O)c1ccc(NC(=O)CN2C(=O)CC(c3ccccc3)Sc3ccccc32)cc1 (stereo not given)	-4.9%[59 µM]	nt	23.9%	nt	-8.0%	0.9%
CC1CCCN(c2ccc3nc4ccccc4c(=O)n3n2)C1 (stereo not given)	50.1µM*	?	33.0%	11.1%	79.4µM*	5.8%
O=C1NC(=S)N(C(=O)c2ccc(F)cc2)/C1=C/c1cccnc1	?	-18.9%	17.4%	2.4%	-16.2%	-23.7%
COC(=O)Cn1cc(C#N)c2ccccc21	10µM*	-7.0%	16.8%	1.1%	-8.3%	0.4%

From PubChem
